Hits are enriched below; roughly 19% of the tested compounds scored in any of these assays.
uPA generation – blocks generation of uPA at the cell surface; cell surface uPA generation assay, qHTS; Potency, µM (top dose mostly 38.3 µM), for the others: top-dose activity change, negative = inhibition, most hits filed as inhibitors; 330,000 compounds, 0.31% hits; AID 540303; active = well fitted inhibition curve with a large enough effect; inconclusive = small, poorly fitted or top-dose-only effect; inactive = no such curve, though single readings can be large or run the other way; tested in mouse RAW 264.7 cells; note: potency is the fitted concentration of half-maximal effect; nearly all actives have a fitted effect of over 55% in size
IL1B secr inh – inhibitors of inflammasome signaling (IL-1 beta secretion) | THP-1 LPS/ATP IL-1B secretion, AlphaLISA, 16 h; stronger effect = lower value | activity change, % at 57.5 µM | 360,000 compounds, 4.7% hits | AID 743279; in the data active = activity change below about -50%; inconclusive = mostly about -30% to -49%
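Secreted IL-1B measured by AlphaLISA bead assay after 16 h compound exposure of THP-1 cells; compounds (final up to 57.5 uM) added 1 h before LPS (250 ng/mL) and ATP (1.25 mM) stimulation; lower signal means less secretion.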
HT1080 IDH1KD tx – toxicity to HT-1080 IDH1 knockdown cells (counter line); Potency, µM (highest dose often 46.1 µM), inactives show top-dose activity, negative = toxicity, actives largely listed as cytotoxic; 360,000 compounds, 2% hits; HT-1080 IDH1 knockdown viability, ATP luminescence, 48 h;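 note: potency is the fitted concentration of half-maximal effect; 0% = DMSO wells and -100% = cell-free medium wells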
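Assay cells: HT-1080 with IDH1 knockdown, 750 per well, RPMI/5% FBS. Exposure: 48 h at 37 °C following 2 h pre-incubation. Read: CellTiter-Glo luminescence; fitted concentration-response, curve class assigned.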
DT40 TDP1 no CPT – qHTS for Inhibitors of human tyrosyl-DNA phosphodiesterase 1 (TDP1): qHTS in cells in absence of CPT | DT40 Tdp1-/- hTDP1 cells, no CPT, ATP luminescence, 48 h | Potency, µM (titrated, usually from 46.2 µM), inactives show at the highest dose activity change, negative = growth inhibition, actives largely listed as inhibitors | 420,000 compounds, 15% hits | AID 686978, 2013; note: potency is the fitted concentration of half-maximal effect; nearly all actives have a fitted effect of over 55% in size
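DT40 Tdp1-/-;hTDP1 cells, no CPT (DMSO vehicle only), 400 cells/well; compounds pin-transferred; ≥48 hr, 37 °C; CellTiter-Glo 30 min RT dark, luminescence read.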
TDP1 cell CPT – DT40-hTDP1 cell growth loss with CPT; Potency, µM (series often up to 46.2 µM), without a hit: top-dose activity change, negative = growth inhibition, most hits filed as inhibitors; chicken DT40 Tdp1-/-;hTDP1 cells + 20 nM CPT, ATP luminescence, 48 h; 420,000 compounds, 12% hits; note: potency is the fitted concentration of half-maximal effect; nearly all actives have a fitted effect of over 55% in size
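Chicken DT40 Tdp1-/- cells complemented with human TDP1, 400 cells/well, exposed to compounds plus 20 nM camptothecin for at least 48 h at 37 C; viability read as ATP content by CellTiter-Glo luminescence.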
HT1080-NT tox – kills 2HG-producing HT-1080-NT fibrosarcoma cells | HT-1080-NT fibrosarcoma viability, CellTiter-Glo ATP luminescence, 48 h | Potency, µM (highest dose often 46.1 µM), for the others: at the top dose activity, negative = less viability, hits mostly cytotoxic | 360,000 compounds, 1.6% hits | AID 686970;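 note: NT is the 2HG producing partner of a matched IDH1 knockdown line; potency is the fitted concentration of half-maximal effect; 0% = DMSO-treated cells and -100% = media-only wells without cells; nearly all actives have a fitted effect of over 55% in size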
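750 cells/well, RPMI + 5% FBS; 2 h settle, compound pin-transfer, 48 h at 37 degrees C. CellTiter-Glo 10 min RT, luminescence. Normalized to DMSO and media-only wells.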
* marks the source's active call; other numbers are inactive results; i = inactive; ? = inconclusive; . = not tested or not shown; [ ] = another dose, or the depositor's remark. Unless noted, calls come from the whole dose curve; as a rule, active = well fitted curve in the direction sought with a large enough effect; inconclusive = small, poorly fitted or top-dose-only effect, or another doubt; inactive = no such curve, though single readings can be large; an effect the other way counts as inactive or inconclusive. Unless noted, % is set by controls: 0 for no effect and ±100 for the full control effect.

SMILES	uPA generation	IL1B secr inh	HT1080 IDH1KD tx	DT40 TDP1 no CPT	TDP1 cell CPT	HT1080-NT tox
CCOC(=O)C1(Cc2ccc(OC)cc2)CCN(C(=O)CCN2CCCC2=O)CC1	10%	-7	-1%	-8%	-11%	0%
Cc1nc2c(C)cccc2c2c1CCN2c1ccccc1F	-1%	-76*	?	21µM*	15µM*	-8%
COc1cccc(NC(=O)Nc2ccc3nc(C)c(C)nc3c2)c1	1%	-17	7%	?	?	8%
Cc1ccc(-n2ncc(C(=O)NCCCN3CCCCC3)c2C2CCN(C(=O)OC(C)(C)C)CC2)cc1	.	.	.	-29%	?	.
O=C(CSc1nnnn1-c1ccccc1)Nc1ccccc1	5%	-1	5%	1%	-1%	10%
Cc1ccc(CNCC(O)(c2ccccc2)c2ccc(F)cc2)cc1 (centres undefined)	0%	-17	-5%	21µM*	?	-3%
O=C(N/N=C/c1ccc[nH]1)c1cccnc1	-4%	4	-1%	6.5µM*	15µM*	13%
CS(=O)(=O)c1ccc(Sc2nc3ccccc3[nH]2)c([N+](=O)[O-])c1	1%	?	-4%	?	?	-1%
O=C(COc1ccc(/C=N/NC(=O)c2cc3ccccc3o2)cc1Cl)Nc1ccccc1	1%	-98*	?	6.5µM*	5.2µM*	?
Cc1cccc(NC(=O)c2ccccc2NC(=O)c2ccccc2)n1	-5%	16	-12%	18µM*	?	-16%
Cc1nnc(SCC(=O)Nc2cccc(S(N)(=O)=O)c2)n1-c1ccccc1	1%	25	13%	7%	4%	14%
COc1ccc2nc3cc([N+](=O)[O-])ccc3c(NNc3ccc([N+](=O)[O-])cc3)c2c1	-6%	-8	-2%	9.2µM*	10µM*	-23%
COc1ccccc1CN1CC(=O)N2CSC[C@H]2C1=O	7%	7	0%	-6%	-3%	-3%
CCc1ccc(CN(C)C(=O)c2cc(S(=O)(=O)N3CCOCC3)ccc2N2CCCC2)cc1	2%	6	1%	?	?	3%
O=C(N/N=C/c1ccc2c(c1)OCO2)c1cccc(NC(=O)c2ccccc2Cl)c1	-4%	70	8.2µM*	8.2µM*	8.2µM*	12µM*
CCCCN(C(=O)NC(=O)Nc1ccc(C)cn1)S(C)(=O)=O	-2%	3	8%	0%	4%	1%
Cc1cc(C)c2nc(N3CCCC(C(=O)NCCCN4CCOCC4)C3)sc2c1 (centres undefined)	-2%	?	?	?	?	?
COC(=O)C1=C(C)N(c2ccc(C)cc2)/C(=C/c2cccs2)C1=O	1%	-2	8%	26µM*	?	-1%
CCc1nn(CC(=O)NCCOC)c(=O)c2cc3cc(F)ccc3n12	.	.	.	2%	17%	.
Cc1cccc(NCc2ccc(Br)cc2)n1	-6%	-62*	0%	?	?	-21%
O=C(O)Cn1nncc1-c1ccc(C(F)(F)F)cc1	.	20	6%	-3%	0%	12%
Cc1ccccc1OCCn1c(-c2ccc(Cl)cc2)nc2ccccc2c1=O	.	.	.	-3%	-12%	.
Cn1c(-c2ccc(Br)o2)nc2ccccc21	-12%	-2	18µM*	10µM*	11µM*	12µM*
CCCCCCCCCC(=O)OCC(CO)OC(=O)CCCCCCCCC (centres undefined)	.	.	.	5%[4.12 µM]	0%[4.12 µM]	.
CC[C@H](C)[C@H]1O[C@]2(CC[C@@H]1C)C[C@@H]1C[C@@H](CC=C(C)[C@@H](O[C@H]3C[C@H](OC)[C@@H](O[C@H]4C[C@H](OC)[C@@H](O)[C@H](C)O4)[C@H](C)O3)[C@@H](C)C=CC=C3CO[C@@H]4[C@H](O)C(C)=C[C@@H](C(=O)O1)[C@]34O)O2	2.5µM*	-29	4.1µM*	3.7µM*	3.7µM*	2.9µM*
SMILES	uPA generation	IL1B secr inh	HT1080 IDH1KD tx	DT40 TDP1 no CPT	TDP1 cell CPT	HT1080-NT tox
O=C(O)c1cnc(-c2ccccc2)nc1Sc1ccc(Cl)cc1Cl	1%	10	-1%	-16%	22%	0%
CCOC(=O)c1c(NC(=O)CN2CCN(C(=O)c3ccco3)CC2)sc(C)c1C	14%	0	3%	15µM*	?	4%
Cc1ccc(-c2cn(-c3ccc(SC(F)F)cc3)c3[n+]2CCC3)cc1	-7%	?	?	0.46µM*	0.65µM*	-28%
CC(=O)Nc1cc(-c2ccccc2N(C)C)cn2c(-c3cccc(C(F)(F)F)c3)cnc12	.	-21	?	?	?	?
Cn1c(=O)c2c(nc(NCc3ccccc3)n2Cc2ccccc2)n(C)c1=O	.	.	.	4.1µM*	8.2µM*	.
Cc1noc(C)c1COc1ccc(C(=O)N2CCN(c3ccccc3O)CC2)cc1	-1%	-2	-1%	16µM*	?	2%
CC(C)Cc1ccc(CN2CCCC(NC(=O)CCCN3CCCC3=O)C2)cc1 (centres undefined)	2%	30	0%	21µM*	?	-1%
CC(=O)N1N=C(c2ccc(Br)cc2)CC1c1cn(C)c2ccccc12 (centres undefined)	-1%	12	-7%	?	?	-2%
COc1ccccc1C(=O)Nc1sc2c(c1C(N)=O)CCCC2	0%	5	-21%	-1%	10%	-28%
CC1CCC(NC(=O)CSc2nnc(-c3cccnc3)o2)CC1 (centres undefined)	-1%	-1	-1%	-20%	-16%	0%
COc1ccc(NC(=O)c2ccco2)cc1NC(=O)c1ccco1	-2%	-3	12%	-8%	-20%	9%
CN(C)CCNC(=O)c1cccc2c(-c3ccc(F)c(F)c3)coc12	.	-21	?	?	?	?
